Most compounds without a hit are left out; they make up all but 4.1% or so of the library.
hcDAF12 agonist: activates DAF-12 receptor from parasite H. contortus | HEK293 hcDAF-12 lit1-tk-luc reporter, luminescence; 0% DMSO, 100% Δ7-dafachronic acid | activation, % at 6.8 µM | actives 1.4% (n = 370,000);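 active = activation above the mean of all tested compounds plus 3 SD, cut at about 5.5% in these data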;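 note: 100% = response to 3 µM Δ7-dafachronic acid high control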
ssDAF-12 act: activates DAF-12 receptor from parasite S. stercoralis. HEK293 ssDAF-12/GRIP1 lit1-tk-luc reporter, luminescence; % of 3 µM dafachronic acid response. activation, % at 6.8 µM. actives 1% (n = 370,000). AID 652126;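 active = activation above the mean over all tested compounds plus 3 SD, cut at about 0.9% in these data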;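 note: 0% = DMSO-only wells and 100% = 3 µM delta7-dafachronic acid wells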
hgDAF12 agonist: agonists of H. glycines DAF-12 nuclear receptor | actives 1.8% (n = 370,000) | activation, % at 6.8 µM | HEK293 GAL4-hgDAF12 UAS-luciferase reporter, agonist luminescence; normalized to butyrate control;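 active = activation above a cutoff set at the mean of all screened compounds plus 3 SD, cut at about 10% in these data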;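 note: 0% = DMSO wells and 100% = sodium butyrate wells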
DAX1 inh-1: DAX1 (NR0B1) inhibition, primary screen | HEK293T StAR-luciferase reporter, SF-1/DAX-1 repression relief | inhibition, % at 6.8 µM | actives 1.1% (n = 370,000);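 active = inhibition above the mean over all tested compounds plus 3 SD, cut at about 3.6% in these data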;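 note: 0% = DAX-1 cells with DMSO and 100% = cells lacking DAX-1 with DMSO; higher inhibition means more luminescence from relief of DAX-1 repression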
DAX1 inh-2: inhibits human nuclear receptor DAX1. P51843. HEK293 Gal4-DAX1 luciferase reporter, luminescence. inhibition, % at 6.75 µM. actives 0.99% (n = 340,000). AID 504766;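 active = inhibition above the mean over all tested compounds plus 3 SD, cut at about 4.2% in these data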;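 note: 0% = DAX1-transfected cells with DMSO and 100% = empty-vector control cells with DMSO; inhibition shows as a rise in luminescence from relieved DAX1 repression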
Target sequence (P51843 207-470 limits assumed): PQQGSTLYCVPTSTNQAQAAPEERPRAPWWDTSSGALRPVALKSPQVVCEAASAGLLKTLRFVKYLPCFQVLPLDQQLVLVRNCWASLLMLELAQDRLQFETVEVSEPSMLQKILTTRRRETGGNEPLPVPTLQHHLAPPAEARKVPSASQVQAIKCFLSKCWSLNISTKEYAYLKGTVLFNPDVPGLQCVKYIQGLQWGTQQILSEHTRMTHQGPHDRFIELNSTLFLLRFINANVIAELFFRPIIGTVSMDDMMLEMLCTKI
Active calls of the source: *; . = no result shown.

SMILES	hcDAF12 agonist	ssDAF-12 act	hgDAF12 agonist	DAX1 inh-1	DAX1 inh-2
Cc1ccc(NC(=O)c2ccc(OCc3c(C)noc3C)cc2)nc1	-2	-2	1	-1	-1
CCCCN1C(=O)c2ccccc2C1C(=O)NC1CCCC1 (centres undefined)	-2	-2	0	1	0
O=C(C(=O)N1CCC(CNS(=O)(=O)c2cc(C(F)(F)F)cc(C(F)(F)F)c2)CC1)c1cccs1	0	0	-1	0	.
CCCCOC(=O)/C=C\C(=O)OCCCC	-1	-1	-1	1	6.9*
O=C(c1[nH]c(C(F)(F)F)nc1-c1ccccc1)N1CCCN(Cc2ccc(F)cc2)CC1	-1	-1	2	0	.
Cc1ccc(CNC(=O)NCc2ccccc2)cc1	0	-1	1	0	1
Cc1cc(C(=O)OCC(=O)NCCc2ccccc2)c(C)o1	4	-1	0	0	5.1*
Cc1c(/C=C/C(=O)c2cccs2)cnn1C	1	0	6	1	2
O=C(CSc1nc2ccccc2s1)NC(=O)NCc1ccco1	5	1.4*	2	0	2
CCCCNC(=O)C1C(c2ccc(OC)cc2)=Nc2ccccc2N1C(=O)c1ccncc1 (centres undefined)	2	0	2	-1	.
COC(=O)c1ccc(C(=O)OC)c(NC2=NS(=O)(=O)c3ccccc32)c1	-1	0	-1	0	0
Cc1ccccc1N1C(=O)CC2(CCCC2)CC1=O	0	1.1*	0	1	0
CCOC(=O)CC(=O)c1sc2c(c1N)c(=O)[nH]c(=O)n2-c1ccc(OC)cc1	3	0	2	1	4.3*
CCOC(=O)N1Cc2cc3ccccc3nc2C1	4	0.9*	9	2	3
CCCCNC(=O)c1nc(-c2ccncc2)oc1-c1ccccc1	0	-1	1	2	.
CCN(CC)S(=O)(=O)c1ccc(N2CCCC2)c(NC(=O)Cc2cc(OC)c(OC)c(OC)c2)c1	-2	-1	0	-1	4.7*
CCCN1C(=O)c2[nH]nc(-c3ccccc3)c2C1c1ccc(C)cc1 (centres undefined)	-1	-1	-1	0	.
CC(=O)Nc1ccc(/C=N/OCC(=O)Nc2ccc(C)cc2)cc1	2	0	12*	0	1
COC(=O)C[C@H]1CC[C@@H]2[C@H](COc3ccc(NS(C)(=O)=O)cc3C(=O)N2C)O1	-3	-1	-1	0	.
Nc1ccc(O)c(-c2nc3ccccc3s2)c1	4	1.2*	7	2	1
CCOc1ccc(NC(=O)C(Cc2ccccc2)N2C(=O)c3cccc4cccc(c34)C2=O)cc1 (centres undefined)	6.0*	1	-2	0	.
N#Cc1cc2c(nc1SCC(=O)Nc1nccs1)CCCCC2	11*	1.0*	21*	7.7*	2
Cc1occc1C(=O)NNC(=S)Nc1ccccc1C(F)(F)F	5	0	13*	2	4
NC(=O)CCn1cnc2ccccc21	-1	-2	1	0	4.3*
O=C(NC1CC1)c1ccc2c(Cl)c3c(nc2c1)CCCC3	0	-2	11*	0	-1
SMILES	hcDAF12 agonist	ssDAF-12 act	hgDAF12 agonist	DAX1 inh-1	DAX1 inh-2
CC1Cc2ccccc2N1C(=O)COC(=O)/C=C/c1ccc(F)cc1 (centres undefined)	1	-1	-1	0	0
CN1CCC(=NOc2ccc([N+](=O)[O-])cc2)CC1	0	-1	10	2	4.7*
Fc1ccc(N2C(=S)SC(=Nc3ccccc3)C2=Nc2ccccc2)cc1	4	-1	7	1	2
COC(=O)c1ccc(COc2ccc(/C=N/Nc3nc(C)cc(=O)[nH]3)cc2)cc1	2	-1	5	1	5.8*
CN(C)c1ccc(N=Cc2nc(-c3ccccc3)oc2OC(=O)c2cccc(Cl)c2)cc1	1	-1	12*	3	2
O=C(O)/C(=C\c1ccc(-c2ccccc2[N+](=O)[O-])o1)c1ccccc1	5.7*	0.9*	4	0	2
Fc1c(-c2ccc3ncnc(NCc4cccs4)c3c2)ccc2c1OCO2	-1	-1	-1	.	.
c1nc(NC[C@@H]2CCCO2)c2cc(-c3ccc4c(c3)OCO4)ccc2n1	0	-1	6	.	.
COc1ccccc1OCCOC(=O)Nc1ccccc1	3	-1	0	-1	0
CCc1ccc(-c2csc3ncn(CC)c(=O)c23)cc1	-1	18*	-3	0	0
COc1ccc(-n2nc3ccc(N)cc3n2)cc1	-1	-1	1	1	-2
O=C(O)c1ccc(-n2nnnc2Oc2ccccc2C(=O)N2CCOCC2)cc1	-1	-1	0	-1	4.9*
CCOC(=O)[C@]12CCC=C1N(CCC1=CCCCC1)C(=O)[C@H](CC(=O)N1CCSCC1)C2	-1	-1	-2	4.1*	.
O=C1NC(c2ccccc2)=N/C1=C/c1ccco1	3	1.0*	9	2	2
CCOC(=O)c1cccc(NC(=O)CN(C)S(=O)(=O)c2ccc(C)c(C)c2)c1	-2	-1	-2	0	.
CCC(O)C1CCN(C(=O)c2cc(COc3ccc(F)cc3F)on2)CC1 (centres undefined)	-3	-1	2	0	0
CC1CCCCC1NC(=O)c1cc2ccccc2o1 (centres undefined)	2	-1	11*	0	0
OCCCn1c(C2CCCN2c2nc(-c3ccc(Cl)cc3)cs2)nc2cc(Cl)c(N3CCCCC3)cc21 (centres undefined)	-1	-1	3	0	5.3*
O=C1CCCC2=C1C(c1ccc(OS(=O)(=O)c3ccc(Cl)cc3)cc1)C1=C(CCCC1=O)O2	-1	-1	-1	0	7.2*
O=C(NCc1ccc(F)cc1F)[C@@H]1CCCN1C(=O)[C@@H]1CCCN1C(=O)c1ccccc1	-2	-1	-1	-1	.
CN1CCCCC(NC(=O)c2ccccn2)C1=O (centres undefined)	1	-2	0	0	.
CC(=O)Nc1ccc(NC(=S)NC(=O)C2CC2)cc1	2	0	1	2	0
O=C(NNC(=S)Nc1ccccc1)c1cccc(Br)c1	3	0	3	3	1
COc1ccc(OC)c(NC(=O)c2cc3ccccc3cc2OC)c1	-1	-1	1	0	-2
Cc1ccc(C)c(Nc2nc(N)c3ccccc3n2)c1	4	0	12*	2	4.5*
O=[N+]([O-])c1cccc(N=Cc2sc3ccccc3c2O)c1	1	-1	1	1	.
CC(C)N1CCN(Cc2cc3ccccc3[nH]2)CC1CCO (centres undefined)	3	1.1*	4	0	1
CC1(CCc2ccccc2)NC(=O)N(CC(=O)Nc2ccccc2)C1=O (centres undefined)	1	-1	6	1	4.7*
CCCOC(=O)Nc1cc(OC)ccc1[N+](=O)[O-]	2	0	5	0	4.7*
CC1CCCN(S(=O)(=O)c2ccc(CN3C(=O)c4cccnc4C3=O)cc2)C1 (centres undefined)	-1	-1	-2	3.8*	2
